# Experimental data reported in paper PMC5540273 (PLoS ONE, 2017).
# Like-named read-outs stand apart in the source and are kept apart here.
# What was measured:
# ERK1 = system: T1, ERK1; settings: concentration: 1 μM, replicates: in singlicate; n = 1
# T1 construct: gene MAPK3
# ERK2 = system: T2, ERK2; settings: concentration: 1 μM, replicates: in singlicate; n = 1
# T2 construct: gene MAPK1
# ERK3 = system: T3, ERK3; settings: concentration: 1 μM, replicates: in singlicate; n = 1
# T3 construct: gene MAPK6
# ERK4 = system: T4, ERK4; settings: concentration: 1 μM, replicates: in singlicate; n = 1
# T4 construct: gene MAPK4
# ERK5 = system: T5, ERK5; settings: concentration: 1 μM, replicates: in singlicate; n = 1
# T5 construct: gene MAPK7
# ERK8 = system: T6, ERK8; settings: concentration: 1 μM, replicates: in singlicate; n = 1
# T6 construct: gene MAPK15
# ERN1 = settings: concentration: 1 μM, replicates: in singlicate; n = 1
# FAK = system: T7, FAK; settings: n = 1
# T7 construct: gene PTK2
# FER = settings: concentration: 1 μM, replicates: in singlicate; n = 1
# FES = settings: concentration: 1 μM, replicates: in singlicate; n = 1
# FGFR1 = settings: concentration: 1 μM, replicates: in singlicate; n = 1
# FGFR2 = settings: concentration: 1 μM, replicates: in singlicate; n = 1
# FGFR3 = settings: concentration: 1 μM, replicates: in singlicate; n = 1
# FGFR4 = settings: concentration: 1 μM, replicates: in singlicate; n = 1
# FGR = settings: concentration: 1 μM, replicates: in singlicate; n = 1
# FLT1 = settings: concentration: 1 μM, replicates: in singlicate; n = 1
# FLT3-autoinhibited = settings: concentration: 1 μM, replicates: in singlicate; n = 1
# FLT3 = settings: concentration: 1 μM, replicates: in singlicate; n = 1
# FLT4 = settings: concentration: 1 μM, replicates: in singlicate; n = 1
# FRK = settings: concentration: 1 μM, replicates: in singlicate; n = 1
# [1] = concentration: 1 μM, replicates: in singlicate
# 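Note: KINOMEscan kinase panel screen.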
smiles,measurement,setting,value
CNc1nccc(-c2ccc3c(N)n[nH]c3c2)n1 [GSK2206003],%Inh,ERK1,3%
same,%Inh,ERK2,0%
same,%Inh,ERK3,0%
same,%Inh,ERK4,32%
same,%Inh,ERK5,9%
same,%Inh,ERK8,28%
same,%Inh,ERN1,4%
same,%Inh,FAK; [1],0%
same,%Inh,FER,25%
same,%Inh,FES,1%
same,%Inh,FGFR1,41%
same,%Inh,FGFR2,5%
same,%Inh,FGFR3,11%
same,%Inh,FGFR4,2%
same,%Inh,FGR,29%
same,%Inh,FLT1,49%
same,%Inh,FLT3-autoinhibited,14%
same,%Inh,FLT3,50%
same,%Inh,FLT4,5%
same,%Inh,FRK,6%
CSc1ccc(NC2=C(c3ccc(Cl)cc3)C(=O)NC2=O)cc1 [SB-317658],%Inh,ERK1,9%
same,%Inh,ERK2,29%
same,%Inh,ERK3,11%
same,%Inh,ERK4,0%
same,%Inh,ERK5,0%
same,%Inh,ERK8,13%
same,%Inh,ERN1,47%
same,%Inh,FAK; [1],7%
same,%Inh,FER,0%
same,%Inh,FES,29%
same,%Inh,FGFR1,0%
same,%Inh,FGFR2,9%
same,%Inh,FGFR3,6%
same,%Inh,FGFR4,0%
same,%Inh,FGR,29%
same,%Inh,FLT1,5%
same,%Inh,FLT3-autoinhibited,5%
same,%Inh,FLT3,1%
same,%Inh,FLT4,3%
same,%Inh,FRK,0%
COc1ccc(NC(=O)c2ccoc2)cc1-c1ccc(C(=O)NCC2CC2)cc1 [GW810437],%Inh,ERK1,0%
same,%Inh,ERK2,7%
same,%Inh,ERK3,0%
same,%Inh,ERK4,6%
same,%Inh,ERK5,7%
same,%Inh,ERK8,0%
same,%Inh,ERN1,33%
same,%Inh,FAK; [1],0%
same,%Inh,FER,0%
same,%Inh,FES,7%
same,%Inh,FGFR1,3%
same,%Inh,FGFR2,0%
same,%Inh,FGFR3,0%
same,%Inh,FGFR4,1%
same,%Inh,FGR,0%
same,%Inh,FLT1,0%
same,%Inh,FLT3-autoinhibited,0%
same,%Inh,FLT3,0%
same,%Inh,FLT4,12%
same,%Inh,FRK,14%
Cc1ccc(-c2ccc3occ(-c4ccc(S(C)=O)cc4)c3c2)nn1 (stereo not drawn),%Inh,ERK1,0%
same,%Inh,ERK2,7%
same,%Inh,ERK3,0%
same,%Inh,ERK4,0%
same,%Inh,ERK5,0%
same,%Inh,ERK8,1%
same,%Inh,ERN1,1%
same,%Inh,FAK; [1],0%
same,%Inh,FER,0%
same,%Inh,FES,5%
same,%Inh,FGFR1,0%
same,%Inh,FGFR2,2%
same,%Inh,FGFR3,4%
same,%Inh,FGFR4,0%
same,%Inh,FGR,15%
same,%Inh,FLT1,0%
same,%Inh,FLT3-autoinhibited,0%
same,%Inh,FLT3,0%
same,%Inh,FLT4,0%
same,%Inh,FRK,0%
Cc1ccccc1CC(=O)N1CCc2cc(-c3cn(C)c4ncnc(N)c34)ccc21 [GSK2603346],%Inh,ERK1,0%
same,%Inh,ERK2,0%
same,%Inh,ERK3,0%
same,%Inh,ERK4,0%
same,%Inh,ERK5,0%
same,%Inh,ERK8,30%
same,%Inh,ERN1,1%
same,%Inh,FAK; [1],0%
same,%Inh,FER,17%
same,%Inh,FES,0%
same,%Inh,FGFR1,0%
same,%Inh,FGFR2,14%
same,%Inh,FGFR3,8%
same,%Inh,FGFR4,0%
same,%Inh,FGR,22%
same,%Inh,FLT1,59%
same,%Inh,FLT3-autoinhibited,0%
same,%Inh,FLT3,51%
same,%Inh,FLT4,29%
same,%Inh,FRK,2%
CN1CCN(Cc2ccc(NC(=O)Nc3ccc(N(C)c4ccnc(Nc5ccc(CS(C)(=O)=O)cc5)n4)cc3)cc2)CC1.Cl [GW827654],%Inh,ERK1,0%
same,%Inh,ERK2,0%
same,%Inh,ERK3,0%
same,%Inh,ERK4,0%
same,%Inh,ERK5,0%
same,%Inh,ERK8,78%
same,%Inh,ERN1,58%
same,%Inh,FAK; [1],46%
same,%Inh,FER,45%
same,%Inh,FES,21%
same,%Inh,FGFR1,5%
same,%Inh,FGFR2,23%
same,%Inh,FGFR3,9%
same,%Inh,FGFR4,0%
same,%Inh,FGR,49%
same,%Inh,FLT1,99.8%
same,%Inh,FLT3-autoinhibited,95.2%
same,%Inh,FLT3,99.8%
same,%Inh,FLT4,100%
same,%Inh,FRK,84%
CS(=O)(=O)c1cccc(CNc2nc(Nc3ccc4c(c3)CCC(=O)N4)ncc2C(F)(F)F)c1,%Inh,ERK1,0%
same,%Inh,ERK2,17%
same,%Inh,ERK3,0%
same,%Inh,ERK4,0%
same,%Inh,ERK5,15%
same,%Inh,ERK8,90%
same,%Inh,ERN1,0%
same,%Inh,FAK; 1 µM,100%
same,%Inh,FER,0%
same,%Inh,FES,12%
same,%Inh,FGFR1,63%
same,%Inh,FGFR2,65%
same,%Inh,FGFR3,36%
same,%Inh,FGFR4,32%
same,%Inh,FGR,0%
same,%Inh,FLT1,77%
same,%Inh,FLT3-autoinhibited,54%
same,%Inh,FLT3,99%
same,%Inh,FLT4,89%
same,%Inh,FRK,0%
Cn1cc(-c2ccc3c(c2)CCN3C(=O)Cc2cc(F)cc(C(F)(F)F)c2)c2c(N)ncnc21 [GSK2635225],%Inh,ERK1,15%
same,%Inh,ERK2,0%
same,%Inh,ERK3,0%
same,%Inh,ERK4,24%
same,%Inh,ERK5,0%
same,%Inh,ERK8,8%
same,%Inh,ERN1,6%
same,%Inh,FAK; [1],11%
same,%Inh,FER,34%
same,%Inh,FES,0%
same,%Inh,FGFR1,26%
same,%Inh,FGFR2,0%
same,%Inh,FGFR3,11%
same,%Inh,FGFR4,33%
same,%Inh,FGR,35%
same,%Inh,FLT1,39%
same,%Inh,FLT3-autoinhibited,13%
same,%Inh,FLT3,90%
same,%Inh,FLT4,30%
same,%Inh,FRK,18%
CN(c1ccc(F)c(NC(=O)c2cccc(OC(C)(C)C#N)c2Cl)c1)c1ccc2nc(NC(=O)C3CC3)sc2n1,%Inh,ERK1,1%
same,%Inh,ERK2,1%
same,%Inh,ERK3,0%
same,%Inh,ERK4,0%
same,%Inh,ERK5,4%
same,%Inh,ERK8,0%
same,%Inh,ERN1,0%
same,%Inh,FAK; [1],1%
same,%Inh,FER,0%
same,%Inh,FES,0%
same,%Inh,FGFR1,48%
same,%Inh,FGFR2,72%
same,%Inh,FGFR3,8%
same,%Inh,FGFR4,26%
same,%Inh,FGR,84%
same,%Inh,FLT1,95.8%
same,%Inh,FLT3-autoinhibited,0%
same,%Inh,FLT3,96.7%
same,%Inh,FLT4,99.8%
same,%Inh,FRK,71%
